# Reference: PubChem BioAssay (NCI)
# This is part of a sample that, as a whole, favours compounds with a hit. Of some 83,000 tested, about 20% had one in any assay.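 Compound tested at a single concentration for 48 hours in 96-well plates; a percent growth value below 10 was scored as active.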 A number with no mark means an inactive call. The source made the active and inactive calls.
# Assays:
# Assay in all cases: NCI-60 one-dose screen, 48 h (100 = growth as untreated, 0 = no growth, -100 = all killed)
# Conditions in all cases: 10 µM
# [1] = tested on: NCI-H23 lung
# [2] = tested on: NCI-H226 lung
# [3] = tested on: NCI-H322M lung
# [4] = tested on: HOP-62 NSCLC
# [5] = tested on: NCI-H460 lung
# [6] = tested on: HOP-92 NSCLC
# [7] = tested on: NCI-H522 lung
# [8] = tested on: A549/ATCC NSCLC
# [9] = tested on: 786-0 renal
SMILES,growth [1],growth [2],growth [3] [%],growth [4],growth [5],growth [6],growth [7],growth [8],growth [9]
CC(Oc1ccc(Cl)cc1)c1ccccc1 (centres undefined),102%,93%,87.1,98.3%,104%,95%,103%,102%,98.5%
O=c1oc2c3ccc4cnccc4c3[nH]c2c2ccccc12,65%,77.1%,78.6,70.8%,5.33% (active),49.2%,-11.5% (active),0.199% (active),12.2%
CN(C)Cc1cccs1,94%,93.9%,101,69.1%,108%,97.2%,94.2%,93.7%,103%
Cc1cc(OI)c(C(C)C)cc1-c1cc(C(C)C)c(OI)cc1C,94.9%,93.7%,95.9,84.9%,106%,101%,94.5%,94.3%,103%
Cc1ccc(-n2nnc3c(sc4ccccc43)c2=O)cc1,70.3%,46.9%,38.8,31.6%,18.3%,6.27% (active),58.6%,35.3%,24.4%
COc1cc(C(c2c[nH]c3ccccc23)N2CCCC2)ccc1OCc1ccccc1 (centres undefined),82%,80.1%,72.7,90.3%,98.9%,12.7%,71.1%,94.5%,87.4%
CCN(CC)CCOC(=O)c1ccc(NC(=O)Nc2cccc(Cl)c2)cc1,95.8%,99.6%,103,93.4%,108%,85.1%,86.7%,91.4%,95.5%
C=CCc1cc(Nc2c3ccc(Cl)cc3nc3ccc(OC)cc23)cc(CN(CC)CC)c1O,-0.558% (active),26.3%,49.5,9.37% (active),4.5% (active),-20.5% (active),-5.89% (active),13.3%,12.3%
COc1cc(C2C=C(c3ccc(Cl)c(Cl)c3)N=C3SC(C)=CN32)cc(OC)c1OC (centres undefined),79.5%,50.5%,81.8,91.1%,77.5%,81.9%,57.2%,83.8%,85.6%
CC(=O)OC1Oc2ccccc2-c2oc(=O)c(-c3cc(=O)oc4cc(O)ccc34)cc21 (centres undefined),80.8%,91.5%,89.2,93.8%,93.8%,44.8%,69.6%,84.3%,80.4%
COc1ccc(C2CC(c3ccc(-c4ccccc4)cc3)=NN2c2ccc(S(N)(=O)=O)cc2)cc1 (centres undefined),80.9%,74.9%,68.5,90.8%,41.9%,35.6%,40.3%,47.3%,92.1%
O=C(c1ccccc1)C(Sc1ccccc1)c1ccccc1 (centres undefined),76.4%,94%,108,93%,67.8%,67.2%,62.4%,92%,104%
COc1cc(CSc2nc3ccc(C)cc3c(=O)n2-c2ccccc2)cc(OC)c1OC,22%,48.3%,47.4,37.8%,20.2%,67.9%,8.32% (active),39.3%,37.6%
CCc1cc2n(n1)-c1ncc(C(=O)OC)cc1Oc1ccccc1-2,104%,99.8%,108,95.4%,104%,86.2%,94.2%,91.4%,100%
COc1ccc(Nc2nc(NCc3ccccc3)c3ccccc3n2)cc1,77.3%,6.99% (active),41.1,-48% (active),3.09% (active),-4.85% (active),50.1%,21.9%,33.9%
N#CCC1CCCC1,115%,107%,111,92.7%,105%,80%,109%,101%,96.3%

SMILES,growth [1],growth [2],growth [3] [%],growth [4],growth [5],growth [6],growth [7],growth [8],growth [9]
COc1ccc2nc(-c3ccccc3)cc(C(C)=O)c2c1,89.8%,87.6%,84.7,78.3%,99.1%,71.5%,80.9%,100%,95.8%
Nc1c(C(=O)NC2CCCCC2)sc2nc3c(cc12)C(=O)CCC3,98.7%,95.4%,105,120%,103%,82.9%,98.6%,84.5%,99.5%
CCc1c(C)[nH]c(=O)c(C(N)=O)c1C#N,107%,117%,104,96.7%,106%,109%,80.5%,89.4%,96.2%
N#Cc1c2c([nH]c(=O)c1C(N)=O)CCCCC2,100%,100%,97.6,92.4%,105%,112%,90.7%,91.3%,98.5%
COc1cc(-c2cc(-c3cc(OC)c(OC)c(OC)c3)nc3nc(N)[nH]c(=O)c23)ccc1Oc1ccnc2cc(Cl)ccc12,42.1%,76%,37.5,29.8%,13.8%,6.33% (active),29.9%,32.3%,51.4%
FC(F)(F)c1ccc(-c2cnc(Br)nc2NC2CCCCCC2)cc1,33.1%,53.1%,78.2,53.5%,28.6%,-21.4% (active),7.77% (active),28.8%,54.6%
NC1CCC(Nc2nc(NCc3cc(Cl)ccc3O)c3ncn(C4CCCC4)c3n2)CC1 (centres undefined),-49.1% (active),-6.72% (active),10.9,-18% (active),0.39% (active),-18.1% (active),-50.2% (active),-4.99% (active),-11.3% (active)
COc1cc2ccnc(C=O)c2cc1OC,83.5%,101%,87.5,89.7%,107%,51.2%,68.4%,101%,99.9%
N#Cc1c(-c2ccccc2)nc(SCC(=O)N2CCOCC2)[nH]c1=O,104%,98%,98.1,83.7%,105%,88.9%,83.6%,101%,100%
CCCCCN(CCCCC)C(C)C(O)c1ccc2cc(Cl)c3ccccc3c2c1 (centres undefined),84.9%,86.2%,103,92.1%,80.5%,55.9%,90%,102%,98.5%
CCC1(C)OC(=O)NC1=O (centres undefined),96%,93.1%,105,71.1%,111%,93.2%,84.5%,79.2%,99.6%
COc1ccc(-c2cc(/C=C3\C(=O)Nc4cc(Cl)ccc43)[nH]n2)cc1,54.1%,56.1%,81.9,45.4%,22%,51.7%,-14.9% (active),44%,52.1%
Nc1cc2c(cc1Cl)-c1ccc(Cl)cc1C2=O,98.3%,105%,103,90.2%,96.6%,78.1%,90.3%,85.7%,103%
COc1cc(C(=O)n2nc(N)c3c(C)cc(C)nc32)cc(OC)c1OC,88.8%,92.1%,88.6,79.3%,89.9%,93.5%,41%,55.7%,90.4%
C/C(=N/NC(=O)c1sc(=S)n(C)c1N)c1cc2cc(Cl)ccc2o1,97.9%,102%,88.1,96.5%,89%,114%,88.6%,8.04% (active),106%
